According to PubChem BioAssay (NCATS):
Values without a mark were called inactive. Records with an inconclusive call do not appear. The source made the active and inactive calls. The call rests on the fitted dose curve; in most records, active means well fitted curve in the direction sought with a large enough effect; inconclusive means small, poorly fitted or top-dose-only effect, or another doubt; inactive means no such curve, though single readings can be large; an effect the other way counts as inactive or inconclusive.

Test: Cellular Toxicity (caspase-3) SHSY5Y (AID 657);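 further: cells exposed to compound for 16 hours at 37 °C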
Conditions: SH-SY5Y caspase-3 activation, DMSO zero, 10 µM staurosporine = 100%; series mostly up to 91.7 µM; caspase-3 activation: at the top concentration
Method in brief: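 Luminescent caspase-3/7 readout (aminoluciferin release) in SH-SY5Y cells after 16 h compound exposure in complete medium. Activity scaled between DMSO basal and 10 uM staurosporine as 100%; concentration-response fitted to Hill equation for AC50.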

| SMILES | caspase-3 activation |
| --- | --- |
| Nc1nc(N)c2nc(-c3ccccc3)c(N)nc2n1 | 4.33% |
| CN=C(NC#N)NCCSCc1nc[nH]c1C | 3.58% |
| COC(=O)[C@H]1[C@H]2C[C@@H]3c4[nH]c5cc(OC)ccc5c4CCN3C[C@H]2C[C@@H](OC(=O)c2cc(OC)c(OC)c(OC)c2)[C@@H]1OC | 14.6% |
| NC(=Nc1ccccc1)Nc1ccccc1 | 2.89% |
| CCCCNC(=O)NS(=O)(=O)c1ccc(C)cc1 | 3.95% |
| NC(=O)N1c2ccccc2C=Cc2ccccc21 | -1.71% |
| Nc1ncn([C@@H]2O[C@H](CO)[C@@H](O)[C@H]2O)c(=O)n1 | 16.3% |
| COc1cc(Cc2cnc(N)nc2N)cc(OC)c1OC | 2.7% |
| CCCCOCCOCCOCc1cc2c(cc1CCC)OCO2 | -2.2% |
| COc1ccc(CN(CCN(C)C)c2ccccn2)cc1 | 2.71% |
| O=c1[nH]c(=O)n([C@H]2C[C@H](O)[C@@H](CO)O2)cc1Br | -0.521% |

Test: Cellular Toxicity (caspase-3) BJ (AID 658);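 further: 0% = DMSO basal and 100% = 10 µM staurosporine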
Conditions: BJ fibroblasts, luminescence, normalized: DMSO 0%, staurosporine 100%; series mostly up to 91.7 µM; caspase-3 activation: at the top concentration
Excerpt: NIH Chemical Genomics Center [NCGC]
NIH Molecular Libraries Screening Centers Network [MLSCN]
National Institutes of Environmental Health Sciences [NIEHS]
National Toxicology Program [NTP]
We have developed a 1536-well cell-based assay for quantitative high throughput screening (qHTS) against a number of cell lines to determine in vitro caspase 3/7 activity of small molecules. This particular assay uses BJ cell line which is derived from normal human foreskin fibroblast.
NCGC Assay Protocol Summary:
The Caspase-Glo 3/7 assay (Promega) is a homogeneous method to measure caspase-3 and caspase-7 activities in cultured cells. The quantitation of caspase 3/7 activity is based on the cleavage of a peptide-aminoluciferin substrate. After caspase cleaves the substrate the free aminoluciferin is liberated and serves as the substrate of luciferase, which generates the light. The luminescent signal is proportional to amount of caspase 3/7 activity present.
Using the Caspase-Glo 3/7 assay, the amount of caspase 3/7 activity was measured in the BJ cell line with complete culture medium following compound treatment for 16 hours. The assay was performed in opaque white 1536-well plates. In the screen, staurosporine and tamoxifen were used as positive controls. Library compounds were measured for their ability to cause the activation of caspase 3/7 in the cell line, as reflected by an increase in luminescence signal, in a concentration-dependent manner. Data were normalized to the controls for basal activity (DMSO only) and 100% stimulation (10 uM staurosporine). AC50 values were determined from concentration-response data modeled with the standard Hill equation.
qHTS protocol for caspase 3/7 assay in the BJ cells
[Step] [Parameter] [Value] [Description]
1. Reagent; 5 uL; 1000 the BJ cells/well
2. Time; 5 hr; 37 °C incubation
4. Controls; 23 nL; Tamoxifen 0.23 uM to 100 uM & staurosporine 1.4 pM to 100 uM
5. Time; 16 hr; 37 °C incubation
6. Reagent; 5 uL; Caspase-Glo 3/7 reagent
7. Time; 1 hr; Room Temperature
8. Detection; Luminescence; Viewlux plate reader
Keywords: caspase 3/7, apoptosis, the BJ cell line, luminescence, NTPHTS, NTPHTS_NCGC, NIEHS, EPA, DSSTox, MLSMR, MLSCN, NIH Roadmap, qHTS, NCGC

| SMILES | caspase-3 activation |
| --- | --- |
| CN=C(NC#N)NCCSCc1nc[nH]c1C | -0.686% |
| NC(=Nc1ccccc1)Nc1ccccc1 | 1.34% |
| CCCCNC(=O)NS(=O)(=O)c1ccc(C)cc1 | 0.908% |
| NC(=O)N1c2ccccc2C=Cc2ccccc21 | 1.9% |
| Nc1ncn([C@@H]2O[C@H](CO)[C@@H](O)[C@H]2O)c(=O)n1 | 3.16% |
| COc1cc(Cc2cnc(N)nc2N)cc(OC)c1OC | -0.466% |
| CCCCOCCOCCOCc1cc2c(cc1CCC)OCO2 | 0.0024% |
| COc1ccc(CN(CCN(C)C)c2ccccn2)cc1 | -0.619% |
| O=c1[nH]c(=O)n([C@H]2C[C@H](O)[C@@H](CO)O2)cc1Br | 0.952% |

Test: Cellular Toxicity (caspase-3) Mesangial (AID 660);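 further: combined caspase 3 and 7 activity read by Caspase-Glo luminescence; cells exposed to compound for 16 h before the caspase read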
Conditions: mesangial cells, normalized: DMSO 0%, 100 µM tamoxifen 100%; series mostly up to 91.7 µM; caspase-3 activation: at the top concentration
Method in brief: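 Concentration-response qHTS: compound-induced rise in caspase 3/7 luminescence in human mesangial cells after 16 h, normalized to DMSO and 100 uM tamoxifen controls.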

| SMILES | caspase-3 activation |
| --- | --- |
| Nc1nc(N)c2nc(-c3ccccc3)c(N)nc2n1 | 1.24% |
| CN=C(NC#N)NCCSCc1nc[nH]c1C | -0.889% |
| COC(=O)[C@H]1[C@H]2C[C@@H]3c4[nH]c5cc(OC)ccc5c4CCN3C[C@H]2C[C@@H](OC(=O)c2cc(OC)c(OC)c(OC)c2)[C@@H]1OC | -0.964% |
| NC(=Nc1ccccc1)Nc1ccccc1 | -0.104% |
| CCCCNC(=O)NS(=O)(=O)c1ccc(C)cc1 | 0.149% |
| NC(=O)N1c2ccccc2C=Cc2ccccc21 | 0.37% |
| Nc1ncn([C@@H]2O[C@H](CO)[C@@H](O)[C@H]2O)c(=O)n1 | 2.78% |
| COc1cc(Cc2cnc(N)nc2N)cc(OC)c1OC | -0.864% |
| CCCCOCCOCCOCc1cc2c(cc1CCC)OCO2 | 0.0512% |
| COc1ccc(CN(CCN(C)C)c2ccccn2)cc1 | -0.487% |
| O=c1[nH]c(=O)n([C@H]2C[C@H](O)[C@@H](CO)O2)cc1Br | -0.557% |

Test: Cellular Toxicity (caspase-3) SK-N-SH (AID 661); further: potency means the concentration at half of the fitted maximal effect;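 on caspase-3 activation: 0% = DMSO basal and 100% = 10 µM staurosporine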
Conditions: SK-N-SH caspase-3 activation, qHTS; caspase-3 activation: at 91.7 µM (top of the series), DMSO as zero, staurosporine as full
Method in brief: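 Caspase 3/7 activation is measured as a luminescence increase from aminoluciferin released by substrate cleavage in SK-N-SH cells after 16 hr compound treatment; values are AC50 from concentration-response curves.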

| SMILES | caspase-3 activation | Potency |
| --- | --- | --- |
| CN=C(NC#N)NCCSCc1nc[nH]c1C | -1.11% |  |
| COC(=O)[C@H]1[C@H]2C[C@@H]3c4[nH]c5cc(OC)ccc5c4CCN3C[C@H]2C[C@@H](OC(=O)c2cc(OC)c(OC)c(OC)c2)[C@@H]1OC | 87.8% (active) |  |
| NC(=Nc1ccccc1)Nc1ccccc1 | 0.122% |  |
| CCCCNC(=O)NS(=O)(=O)c1ccc(C)cc1 | -0.361% |  |
| NC(=O)N1c2ccccc2C=Cc2ccccc21 | 0.961% |  |
| Nc1ncn([C@@H]2O[C@H](CO)[C@@H](O)[C@H]2O)c(=O)n1 |  | 31.6 µM (active) |
| COc1cc(Cc2cnc(N)nc2N)cc(OC)c1OC | 0.291% |  |
| CCCCOCCOCCOCc1cc2c(cc1CCC)OCO2 | 1.34% |  |
| COc1ccc(CN(CCN(C)C)c2ccccn2)cc1 | -0.853% |  |
| O=c1[nH]c(=O)n([C@H]2C[C@H](O)[C@@H](CO)O2)cc1Br | -0.482% |  |

Test: Cellular Toxicity (caspase-3) H-4-II-E (AID 663);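 further: cells exposed to compound for 16 hr before readout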
Conditions: H-4-II-E rat hepatoma, scaled: DMSO 0%, 100 µM tamoxifen 100%; series mostly up to 92.2 µM; caspase-3 activation: at the top concentration
Method in brief: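 Luminescence from caspase-cleaved aminoluciferin substrate, read 20 min after reagent addition, reports caspase 3/7 activation in rat H-4-II-E cells after 16 hr compound exposure. Normalized to DMSO (basal) and 100 uM tamoxifen (100%); AC50 from Hill fits.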

| SMILES | caspase-3 activation |
| --- | --- |
| Nc1nc(N)c2nc(-c3ccccc3)c(N)nc2n1 | 13% |
| CN=C(NC#N)NCCSCc1nc[nH]c1C | 0.249% |
| NC(=Nc1ccccc1)Nc1ccccc1 | 0.125% |
| CCCCNC(=O)NS(=O)(=O)c1ccc(C)cc1 | 0.737% |
| NC(=O)N1c2ccccc2C=Cc2ccccc21 | 0.636% |
| Nc1ncn([C@@H]2O[C@H](CO)[C@@H](O)[C@H]2O)c(=O)n1 | 12.2% |
| COc1cc(Cc2cnc(N)nc2N)cc(OC)c1OC | 0.0588% |
| CCCCOCCOCCOCc1cc2c(cc1CCC)OCO2 | 1.12% |
| COc1ccc(CN(CCN(C)C)c2ccccn2)cc1 | 1.17% |
| O=c1[nH]c(=O)n([C@H]2C[C@H](O)[C@@H](CO)O2)cc1Br | 0.994% |

Test: Cellular Toxicity (caspase-3) Hek293 (AID 664);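 further: cells exposed to compound for 16 h at 37 °C before readout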
Conditions: HEK293 caspase-3 activation, DMSO = 0%, 100 µM tamoxifen = 100%; series mostly up to 92.2 µM; caspase-3 activation: at the top concentration
Method in brief: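 Activation of caspase-3/7 is measured as increased luminescence from cleaved peptide-aminoluciferin substrate in HEK293 cells treated 16 hours at 37 °C. AC50 values come from Hill-equation fits of concentration-response data.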

| SMILES | caspase-3 activation |
| --- | --- |
| Nc1nc(N)c2nc(-c3ccccc3)c(N)nc2n1 | -1.5% |
| CN=C(NC#N)NCCSCc1nc[nH]c1C | 0.444% |
| COC(=O)[C@H]1[C@H]2C[C@@H]3c4[nH]c5cc(OC)ccc5c4CCN3C[C@H]2C[C@@H](OC(=O)c2cc(OC)c(OC)c(OC)c2)[C@@H]1OC | 20.9% |
| NC(=Nc1ccccc1)Nc1ccccc1 | -0.705% |
| CCCCNC(=O)NS(=O)(=O)c1ccc(C)cc1 | 2.58% |
| NC(=O)N1c2ccccc2C=Cc2ccccc21 | 0.18% |
| Nc1ncn([C@@H]2O[C@H](CO)[C@@H](O)[C@H]2O)c(=O)n1 | -5.02% |
| COc1cc(Cc2cnc(N)nc2N)cc(OC)c1OC | 2.39% |
| CCCCOCCOCCOCc1cc2c(cc1CCC)OCO2 | 0.99% |
| COc1ccc(CN(CCN(C)C)c2ccccn2)cc1 | 1.3% |
| O=c1[nH]c(=O)n([C@H]2C[C@H](O)[C@@H](CO)O2)cc1Br | 3.86% |
